Holding throughout (conditions): mRNA level, 48 h; actives raise or lower the signal
Read-out in assay [1]: JUN Transcription Factor, JUN (gene 3725)
Nature of the assay: LTEA_HepaRG_JUN: Life Technologies and Expression Analysis (LTEA) Assay for JUN Transcription Factor using HepaRG (AID 2283513). Summed up:
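mRNA measured by TaqMan qRT-PCR after 48 h chemical exposure of HepaRG cultures; normalization to three housekeeping genes. Duplicate eight-point half-log curves from 100 uM in 0.5% DMSO; gain or loss fitted against DMSO baseline.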

Read-out in assay [2]: Lipase C (LIPC), LIPC (gene 3990)
Nature of the assay: LTEA_HepaRG_LIPC: Life Technologies and Expression Analysis (LTEA) Assay for Lipase C (LIPC) using HepaRG (AID 2283514). Summed up:
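In this multiplexed gene-expression screen, human HepaRG cultures received test chemicals for 48 h across eight concentrations with 100 uM highest, in duplicate. Values reflect LIPC mRNA induction or suppression versus DMSO vehicle, from normalized qRT-PCR.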

Read-out in assay [3]: Lipoprotein lipase (LPL), LPL (gene 4023)
Put plainly: LTEA_HepaRG_LPL: Life Technologies and Expression Analysis (LTEA) Assay for Lipoprotein lipase (LPL) using HepaRG (AID 2283515). Summed up:
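Concentration-response testing used half-log steps from 100 uM in 0.5% DMSO on human HepaRG cells, 48 h, duplicate wells. Phenobarbital 1 mM served as induction control; LPL mRNA was normalized to ACTB, GAPDH, POLR2A.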

Read-out in assay [4]: MicroRNA 122 (MIR122), gene 406906
Put plainly: LTEA_HepaRG_MIR122: Life Technologies and Expression Analysis (LTEA) Assay for MicroRNA 122 (MIR122) using HepaRG (AID 2283516). Further: the transcript read is the microRNA miR-122. Put shortly:
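Expression measured by microfluidic qRT-PCR with three housekeeping genes for normalisation, after 48 h treatment of HepaRG cultures. Eight concentrations (top 100 uM, half-log steps, 0.5% DMSO vehicle) in duplicate; gain or loss fitted relative to vehicle.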

Read-out in assay [5]: matrix metalloproteinase-10 (MMP10), MMP10 (gene 4319)
Nature of the assay: LTEA_HepaRG_MMP10: Life Technologies and Expression Analysis (LTEA) Assay for matrix metalloproteinase-10 (MMP10) using HepaRG (AID 2283517). Summed up:
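In differentiated HepaRG cultures kept in 0.5% DMSO, test chemicals act for 48 h over an eight-point range with a top dose of 100 uM. Expression is then quantified by TaqMan RT-PCR against ACTB, GAPDH and POLR2A.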

Read-out in the next assay: MYC, MYC (gene 4609)
Nature of the assay: LTEA_HepaRG_MYC: Life Technologies and Expression Analysis (LTEA) Assay for MYC using HepaRG (AID 2283518). Summed up: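 MYC transcript changes, up or down relative to 0.5% DMSO, from TaqMan qRT-PCR normalized to three housekeeping genes. Human HepaRG cultures received chemicals for 48 h at eight half-log concentrations up to 100 uM, in duplicate.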

Read-out in assay [6]: matrix metalloproteinase-3 (MMP3), MMP3 (gene 4314)
Put plainly: LTEA_HepaRG_MMP3: Life Technologies and Expression Analysis (LTEA) Assay for matrix metalloproteinase-3 (MMP3) using HepaRG (AID 2283519). Summed up:
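Human liver HepaRG cultures received chemicals (top concentration 100 uM, 0.5% DMSO) for 48 h in duplicate. MMP3 mRNA induction or loss was then assessed via TaqMan qRT-PCR with housekeeping-gene normalisation.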

Read-out in assay [7]: Paternally Expressed 10 (PEG10), PEG10 (gene 23089)
Put plainly: LTEA_HepaRG_PEG10: Life Technologies and Expression Analysis (LTEA) Assay for Paternally Expressed 10 (PEG10) using HepaRG (AID 2283520).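 On AC50: PEG10 transcript by qRT-PCR normalised to ACTB GAPDH and POLR2A.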 Put shortly: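 PEG10 transcript measured by Fluidigm qRT-PCR, normalized to three housekeeping genes, in HepaRG cells treated 48 h (highest 100 uM, half-log steps, 0.5% DMSO vehicle). Cells plated 48 h before switching to serum-free induction medium.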

Read-out in assay [8]: Nuclear factor NF-kappa-B p105 subunit (Homo sapiens) (UniProt P19838)
Nature of the assay: LTEA_HepaRG_NFKB1: Life Technologies and Expression Analysis (LTEA) Assay for Nuclear Factor Kappa B Subunit 1 (NFKB1) using HepaRG (AID 2283521).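 On outcome: TaqMan qRT-PCR transcript normalised to ACTB GAPDH and POLR2A housekeeping genes.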 Put shortly:
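Differentiated human HepaRG cells in serum-free induction medium with 0.5% DMSO were exposed for 48 h to eight half-log concentrations, top 100 uM, in duplicate. NFKB1 mRNA measured by Fluidigm TaqMan qRT-PCR, normalised to ACTB, GAPDH and POLR2A; bidirectional fit versus DMSO.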

Read-out in assay [9]: Protein phosphatase 2A (PPP2R4), PTPA (gene 5524)
Nature of the assay: LTEA_HepaRG_PPP2R4: Life Technologies and Expression Analysis (LTEA) Assay for Protein phosphatase 2A (PPP2R4) using HepaRG (AID 2283522). Put shortly:
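Expression was quantified by Fluidigm qRT-PCR normalised to three housekeeping genes after 48 h treatment. Human HepaRG cells received an 8-point series from 100 µM downward by half-logs, in duplicate with 0.5% DMSO vehicle and 1 mM phenobarbital as induction control.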

Read-out in assay [10]: Phosphatase and tensin (PTEN), PTEN (gene 5728)
Put plainly: LTEA_HepaRG_PTEN: Life Technologies and Expression Analysis (LTEA) Assay for Phosphatase and tensin (PTEN) using HepaRG (AID 2283523). Summed up:
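Expression of PTEN is quantified in the human liver line HepaRG following two days of dosing (top concentration 100 uM, half-log dilutions, 0.5% DMSO). Values derive from bidirectional curve fitting relative to DMSO controls.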

Read-out in assay [11]: solute carrier (SLC22A1), SLC22A1 (gene 6580)
Nature of the assay: LTEA_HepaRG_SLC22A1: Life Technologies and Expression Analysis (LTEA) Assay for solute carrier (SLC22A1) using HepaRG (AID 2283524).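 On AC50: TaqMan qRT-PCR normalized to ACTB GAPDH and POLR2A housekeeping genes.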 Summed up:
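Transcript induction or suppression of SLC22A1 in human HepaRG cultures is scored after 48 h chemical treatment, with DMSO (0.5%) as baseline for bidirectional fitting. Concentrations span eight half-log points topping at 100 uM.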

Read-out in assay [12]: Pyruvate Dehydrogenase Kinase 4 (PDK4), PDK4 (gene 5166)
Nature of the assay: LTEA_HepaRG_PDK4: Life Technologies and Expression Analysis (LTEA) Assay for Pyruvate Dehydrogenase Kinase 4 (PDK4) using HepaRG (AID 2283525). Summed up: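 Eight-point, half-log concentration series (max 100 uM, 0.5% DMSO) applied to differentiated HepaRG cells for 48 h in duplicate. Endpoint: PDK4 mRNA induction or repression by qRT-PCR against DMSO baseline.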

Read-out in assay [13]: NAD(P)H dehydrogenase [quinone] 1 (NQO1), NQO1 (gene 1728)
Put plainly: LTEA_HepaRG_NQO1: Life Technologies and Expression Analysis (LTEA) Assay for NAD(P)H dehydrogenase [quinone] 1 (NQO1) using HepaRG (AID 2283526). Put shortly:
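NQO1 transcript induction or loss measured by TaqMan qRT-PCR, referenced to three housekeeping genes and fitted bidirectionally against 0.5% DMSO. HepaRG cultures exposed 48 h, duplicate, eight-point half-log series, top 100 uM.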

Read-out in assay [14]: Nuclear factor erythroid 2-related factor 2 (Homo sapiens) (UniProt Q16236)
Nature of the assay: LTEA_HepaRG_NFE2L2: Life Technologies and Expression Analysis (LTEA) Assay for Nuclear factor erythroid 2-related factor 2 (NFE2L2) Transcription Factor using HepaRG (AID 2283527).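 Further: TaqMan qRT-PCR transcript level normalised to ACTB GAPDH and POLR2A housekeeping genes.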 Put shortly:
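Human liver HepaRG line treated in duplicate for 48 h with an eight-point series topping at 100 uM. Gene expression of NFE2L2 by qRT-PCR, bidirectionally fitted against the vehicle control.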

Read-out in assay [15]: succinate dehydrogenase complex iron sulfur subunit B (SDHB), SDHB (gene 6390)
Put plainly: LTEA_HepaRG_SDHB: Life Technologies and Expression Analysis (LTEA) Assay for succinate dehydrogenase complex iron sulfur subunit B (SDHB) using HepaRG (AID 2283528). Put shortly:
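HepaRG cells (~100,000/well, plated 48 h) exposed in duplicate for 48 h in serum-free induction medium to 8-point half-log series from 100 uM in 0.5% DMSO; mRNA by qRT-PCR normalised to ACTB, GAPDH, POLR2A; bidirectional fit versus DMSO.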

Read-out in assay [16]: Signal transducer and activator of transcription 3 (Homo sapiens) (UniProt P40763)
Put plainly: LTEA_HepaRG_STAT3: Life Technologies and Expression Analysis (LTEA) Assay for Signal transducer and activator of transcription (STAT3) using HepaRG (AID 2283529). Summed up: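 In this transcriptional endpoint, HepaRG cultures receive test chemicals at up to 100 uM for 48 h, tested in duplicate. STAT3 mRNA is normalized to ACTB, GAPDH and POLR2A.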

Read-out in assay [17]: solute carrier (SLCO1B1), SLCO1B1 (gene 10599)
Nature of the assay: LTEA_HepaRG_SLCO1B1: Life Technologies and Expression Analysis (LTEA) Assay for solute carrier (SLCO1B1) using HepaRG (AID 2283530). Summed up:
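SLCO1B1 transcript levels were quantified by TaqMan qRT-PCR using three housekeeping genes for normalization. This followed 48 h chemical exposure (100 uM top, half-log, 8 points, 0.5% DMSO) of HepaRG liver cells, with gain or loss fitted relative to DMSO.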

Read-out in assay [18]: sulfotransferase 2A1 (SULT2A1), SULT2A1 (gene 6822)
Nature of the assay: LTEA_HepaRG_SULT2A1: Life Technologies and Expression Analysis (LTEA) Assay for sulfotransferase 2A1 (SULT2A1) using HepaRG (AID 2283531). Summed up: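 Expression change of SULT2A1, by qRT-PCR with three housekeeping-gene normalization, was scored bidirectionally versus DMSO. Cells: differentiated HepaRG, dosed in duplicate for 48 h across 8 points, highest 100 µM, half-log dilution, 0.5% DMSO.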

Read-out in assay [19]: Transforming Growth Factor (TGFA), TGFA (gene 7039)
Put plainly: LTEA_HepaRG_TGFA: Life Technologies and Expression Analysis (LTEA) Assay for Transforming Growth Factor (TGFA) using HepaRG (AID 2283532). Summed up: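 Gene expression of TGFA was quantified by qRT-PCR after human HepaRG cells were treated for 48 h with test chemicals (eight concentrations, highest 100 uM, 0.5% DMSO). Activity in either direction was fitted relative to DMSO.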

Several values for one entry are separate records, joined by “and”; a condition that tells them apart may be missing. Equal values may be shown once. The source holds several records for some structures; these can differ, active in one and inactive in another. Activity calls are given as the source filed them. How the source made its calls: active means hit-call score of the fitted dose curve at least 0.9, where 1 is the maximum; inactive means score below 0.9.

For orientation: AC50 means the midpoint of the concentration-response curve, whichever way the signal moves.

Chain of Nuclear factor NF-kappa-B p105 subunit (Homo sapiens) (P19838 whole entry, looked up): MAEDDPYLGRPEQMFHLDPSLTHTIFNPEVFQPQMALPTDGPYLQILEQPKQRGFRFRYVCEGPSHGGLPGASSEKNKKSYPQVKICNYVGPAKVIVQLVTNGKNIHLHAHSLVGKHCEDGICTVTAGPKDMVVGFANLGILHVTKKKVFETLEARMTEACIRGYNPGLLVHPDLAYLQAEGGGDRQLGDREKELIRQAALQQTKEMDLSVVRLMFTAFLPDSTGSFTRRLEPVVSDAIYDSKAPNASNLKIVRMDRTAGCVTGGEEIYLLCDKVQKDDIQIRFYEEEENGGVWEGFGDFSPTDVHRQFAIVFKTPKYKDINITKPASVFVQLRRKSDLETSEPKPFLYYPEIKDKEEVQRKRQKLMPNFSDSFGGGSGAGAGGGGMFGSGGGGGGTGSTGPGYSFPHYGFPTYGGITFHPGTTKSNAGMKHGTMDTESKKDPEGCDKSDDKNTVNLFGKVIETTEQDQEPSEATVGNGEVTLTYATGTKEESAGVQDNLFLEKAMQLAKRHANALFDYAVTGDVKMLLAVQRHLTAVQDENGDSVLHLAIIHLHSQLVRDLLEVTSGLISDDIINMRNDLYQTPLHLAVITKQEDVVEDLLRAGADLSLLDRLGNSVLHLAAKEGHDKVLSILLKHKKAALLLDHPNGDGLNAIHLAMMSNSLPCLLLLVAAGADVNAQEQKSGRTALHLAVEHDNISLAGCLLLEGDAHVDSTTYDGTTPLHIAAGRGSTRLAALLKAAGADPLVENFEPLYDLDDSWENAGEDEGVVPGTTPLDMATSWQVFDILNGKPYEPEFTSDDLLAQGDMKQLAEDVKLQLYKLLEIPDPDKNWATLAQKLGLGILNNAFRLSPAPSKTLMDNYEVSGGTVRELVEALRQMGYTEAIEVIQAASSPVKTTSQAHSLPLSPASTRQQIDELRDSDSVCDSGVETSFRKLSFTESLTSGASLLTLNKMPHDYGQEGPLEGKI
Chain of Nuclear factor erythroid 2-related factor 2 (Homo sapiens) (Q16236 whole entry, looked up): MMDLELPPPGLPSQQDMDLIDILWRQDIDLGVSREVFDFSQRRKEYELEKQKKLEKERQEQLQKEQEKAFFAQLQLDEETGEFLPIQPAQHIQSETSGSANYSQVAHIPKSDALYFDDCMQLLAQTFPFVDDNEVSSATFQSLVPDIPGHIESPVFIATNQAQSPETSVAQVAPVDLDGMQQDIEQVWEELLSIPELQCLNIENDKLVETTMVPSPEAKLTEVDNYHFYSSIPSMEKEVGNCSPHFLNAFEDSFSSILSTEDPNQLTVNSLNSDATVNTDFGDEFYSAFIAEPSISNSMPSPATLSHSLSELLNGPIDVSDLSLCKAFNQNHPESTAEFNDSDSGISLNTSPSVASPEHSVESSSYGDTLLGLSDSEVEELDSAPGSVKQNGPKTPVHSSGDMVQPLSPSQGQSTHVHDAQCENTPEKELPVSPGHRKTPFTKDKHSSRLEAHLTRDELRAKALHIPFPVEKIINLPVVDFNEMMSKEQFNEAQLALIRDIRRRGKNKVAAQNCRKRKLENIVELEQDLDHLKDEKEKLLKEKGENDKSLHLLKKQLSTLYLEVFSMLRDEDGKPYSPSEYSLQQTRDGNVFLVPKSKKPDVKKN
Chain of Signal transducer and activator of transcription 3 (Homo sapiens) (P40763 whole entry, looked up): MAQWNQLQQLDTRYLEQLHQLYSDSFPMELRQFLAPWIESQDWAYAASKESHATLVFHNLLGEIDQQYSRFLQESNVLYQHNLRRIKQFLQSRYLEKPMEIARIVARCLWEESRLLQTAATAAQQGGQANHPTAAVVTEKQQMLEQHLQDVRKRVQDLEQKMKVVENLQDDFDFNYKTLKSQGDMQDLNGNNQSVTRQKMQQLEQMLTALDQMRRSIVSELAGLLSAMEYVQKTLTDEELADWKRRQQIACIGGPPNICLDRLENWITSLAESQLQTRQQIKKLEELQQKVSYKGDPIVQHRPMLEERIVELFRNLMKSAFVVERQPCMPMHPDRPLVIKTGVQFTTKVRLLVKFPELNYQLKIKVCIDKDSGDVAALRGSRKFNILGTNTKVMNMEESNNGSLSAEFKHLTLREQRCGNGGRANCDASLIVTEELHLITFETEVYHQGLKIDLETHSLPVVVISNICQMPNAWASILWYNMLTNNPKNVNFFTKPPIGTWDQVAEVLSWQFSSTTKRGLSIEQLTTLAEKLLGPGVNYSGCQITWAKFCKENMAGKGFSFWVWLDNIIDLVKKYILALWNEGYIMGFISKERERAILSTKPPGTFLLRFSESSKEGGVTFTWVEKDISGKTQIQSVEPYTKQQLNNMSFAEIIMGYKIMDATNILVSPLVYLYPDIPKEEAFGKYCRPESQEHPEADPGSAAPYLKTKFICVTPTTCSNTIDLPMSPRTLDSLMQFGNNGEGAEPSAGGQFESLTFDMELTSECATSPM

With `Oc1ccc(Cl)cc1Cc1ccccc1`, the outcome is “inactive” in [1]; “inactive” in assay [2]; “inactive” in assay [3]; “inactive” in assay [4]; “inactive” in assay [5]; “inactive” in the assay with MYC, MYC (gene 4609). Also, the result in [6], in [8], in assay [9], in [10], in [11] and in assay [12] was inactive. The call in assay [13], in assay [14], in assay [15], in assay [16], in assay [17] and in assay [18] was inactive. In [19], the call was inactive. In addition, the AC50 in assay [2] was 80.2 µM (active); in assay [3], 82.2 µM (active) and 89.3 µM (active); in assay [4], 82.4 µM (active); in assay [7], 89 µM (active) and 77.3 µM (active) and 78.6 µM (active); in assay [8], 15.7 µM (active); in assay [10] it was 86 µM (active). Further, the AC50 in assay [11] was 91.8 µM (active) and 91.6 µM (active); in assay [12], 76.8 µM (active) and 83.6 µM (active); in assay [17] it was 81.5 µM (active).

Regarding `COP(=S)(OC)Oc1ccc(SC)c(C)c1`, the outcome in assay [1] is “inactive”; in assay [2], “inactive”; in assay [3], “inactive”; in [4], “inactive”; in assay [5] it was “inactive”; with MYC, MYC (gene 4609) it was “inactive”. The call in assay [8], in [9], in assay [10], in assay [11], in [12] and in assay [13] was inactive. The compound was called inactive in assay [14], in assay [15], in assay [16], in assay [17], in assay [18] and in assay [19]. The AC50 is 50 µM (active) in [6] and 9.92 µM (active) in assay [7].

For `CNC(=O)Oc1ccccc1OC(C)C`, the outcome in assay [1] is “inactive”; in assay [2], “inactive”; in [3] it was “inactive”; in assay [4], “inactive”; in assay [5], “inactive”; in the assay with MYC, MYC (gene 4609) it was “inactive”. The call in assay [6], in assay [7], in [8], in [9], in assay [10] and in [11] was inactive. The result in [12], in [13], in assay [14], in [15], in assay [16] and in [17] was inactive. For the same compound, the compound was classed as inactive in [18] and in [19].

These data come from PubChem BioAssay (EPA / NIEHS).
